Measurements taken from PubChem BioAssay (Tox21).
Where “and” joins values, the source holds several entries; their conditions need not be identical. Equal entries are not always repeated. Results filed as inconclusive are left out. Some compounds were tested as several samples or in several runs, with calls that do not always agree. Calls of active or inactive are those of the source. The call rests on the fitted dose curve; in most records, active means well fitted cell-killing curve with a large enough effect in the repeat runs; inconclusive means weak or mixed curves; inactive means flat fitted curve, though single readings scatter.

Test: qHTS RealTime-Glo MT Cell Viability Assay in HepG2 cells - 16 hour (AID 1224885); further: nearly all actives have a fitted effect of over 50% in size
Conditions: RealTime-Glo luminescence; series mostly up to 76.8 µM; activity change, negative = cytotoxic: at the top concentration
Description: U.S. Tox21 Program National Center for Advancing Translational Sciences [NCATS] NIH Chemical Genomics Center [NCGC] U.S. Environmental Protection Agency [EPA] National Institutes of Environmental Health Sciences [NIEHS] National Toxicology Program [NTP] U.S. Food and Drug Administration [FDA] Tox21 Assay Overview: Measure of cell viability is critical in the cell-base assay. Analysis of cell viability is necessary for the characterization of cell responses to cytotoxic drugs and environmental stress. A RealTime-Glo MT Cell Viability Assay to monitor cell viability in real time of continues cell culture during 40 hours of compound treatment was used to screen Tox21 10K library compounds in HepG2 cells. The RealTime-Glo MT Cell Viability Assay is a nonlytic, homogeneous, bioluminescent method to measure cell viability in real time using a simple, plate-based method. The assay involves adding NanoLuc luciferase and a cell-permeant prosubstrate to cells in culture. Viable cells reduce the proprietary prosubstrate to generate a substrate for NanoLuc luciferase. This substrate diffuses from cells into the surrounding culture medium, where it is rapidly used by the NanoLuc Enzyme to produce a luminescent signal. The signal correlates with the number of viable cells, making the assay well suited for cytotoxicity studies.
Tox21 Assay Protocol Summary: The mixture of HepG2 cell suspension and reagents were dispensed at 600cells/6 ul/well in 1536-well tissue culture treated black solid bottom plates using a Multidrop dispenser. After the assay plates were incubated at a 37 C/5% CO2 incubator for 5 hours, 23 nL of compounds dissolved in DMSO, positive and negative controls was transferred to the assay plate by a pintool work station. The plates were incubated at 37 C for 40 hours. The luminescence intensity were measured at 0h, 8h, 16h, 24h, 32h and 40h time points using ViewLux plate reader during compound treatment.
On the % scale 0 is the no-effect control and ±100 the full control effect; potency means the concentration at half of the fitted maximal effect.

| Compound | activity change, negative = cytotoxic | Potency |
| --- | --- | --- |
| CCOP(=S)(OCC)Oc1cc(Cl)c(Br)cc1Cl | -6.61% (inactive) |  |
| CCOc1nc(F)cc2nc(S(=O)(=O)Nc3c(Cl)cccc3Cl)nn12 | 2.73% (inactive) |  |
| O=C1C(=O)c2cccc3cccc1c23 | 25.6% (inactive) |  |
| O=[N+]([O-])c1ccccc1CCl | 3.24% (inactive) |  |
| BrCC(Br)C1CCC(Br)C(Br)C1 (stereo not given) | -7.8% (inactive) |  |
| C=CC(C)=O | -0.955% (inactive) |  |
| Cn1sc(Cl)cc1=O | 0.759% (inactive) |  |
| [CH3][Sn]([CH3])([Cl])[Cl] |  | inactive |
| CCCCNP(N)(N)=S | -1.93% (inactive) |  |
| O=C1C(Cl)C(CCl)CN1c1cccc(C(F)(F)F)c1 (stereo not given) | -14.9% (inactive) |  |
| CCOC(=O)COc1cc(-c2nn(C)c(OC(F)F)c2Cl)c(F)cc1Cl | -14.1% (inactive) |  |
| S=C=NCc1ccccc1 | -20.7% (inactive) |  |
| CCOC(=O)CBr | 0.43% (inactive) |  |
| Cc1ccccc1C(=O)Nc1cccc(OC(C)C)c1 | -12.3% (inactive) |  |
| OCCCBr | 0.0108% (inactive) |  |
| [O-][Cl+]O | 2.46% (inactive) |  |
| O=C(CCl)c1ccc(Cl)cc1Cl |  | inactive and 16.9 µM (active) |
| O=C(O)C(F)(F)C(F)(F)C(F)(F)C(F)(F)C(F)(F)C(F)(F)C(F)(F)C(F)(F)C(F)(F)C(F)(F)F | 5.83% (inactive) |  |
| CC(Cl)Cl | -0.0097% (inactive) |  |
| CCOc1ccc(C(C)(C)COCc2cccc(Oc3ccccc3)c2)cc1 | 2.69% (inactive) |  |

| Compound | activity change, negative = cytotoxic | Potency |
| --- | --- | --- |
| Nc1nc(N)nc(N)n1 | 0.0045% (inactive) |  |
| C=CC(=O)OCC(C)C | -1.17% (inactive) |  |
| C=CCCl | 0.308% (inactive) |  |
| CCOS(C)(=O)=O | 0.707% (inactive) |  |
| Cc1cc(=O)[nH]o1 | 0.522% (inactive) |  |
| Nc1ccc([N+](=O)[O-])cc1[N+](=O)[O-] | -8.94% (inactive) |  |
| Clc1cccc2ccccc12 | 0.716% (inactive) |  |
| Cc1c(F)c(F)c(COC(=O)C2C(/C=C(\Cl)C(F)(F)F)C2(C)C)c(F)c1F (stereo not given) | -3.82% (inactive) |  |
| ClCC(Br)CBr (stereo not given) | 0.184% (inactive) |  |
| Clc1cc(C(Cl)(Cl)Cl)cnc1Cl | -17.2% (inactive) |  |
| O=Cc1ccc2c(c1)OCO2 | -0.0869% (inactive) |  |
| NNC(=O)c1cccnc1 | 0.0483% (inactive) |  |
| COc1cc(Cl)c(OC)cc1Cl | 1.67% (inactive) |  |
| ClC=C(Cl)Cl | 2.02% (inactive) |  |
| CCOP(=O)(OCC)O/C(=C/Cl)c1ccc(Cl)cc1Cl | -21% (inactive) |  |
| O=S(=O)(O)C(F)(F)C(F)(F)C(F)(F)C(F)(F)F | 1.02% (inactive) |  |
| CCC(C)(NC(=O)c1cc(Cl)c(C)c(Cl)c1)C(=O)CCl (stereo not given) |  | 49.3 µM (active) |
| O=[N+]([O-])c1ccc(F)c([N+](=O)[O-])c1 | -22.2% (inactive) |  |
| COC(N)=O | 2.1% (inactive) |  |
| C/C=C/C=O | -2.52% (inactive) |  |
